Experimental data from the supplement of paper PMC7156485.

Columns and labels:
Details in all cases: concentration: 10 µM; 24 h
HCC1569 [1] = experiment: cell number relative to DMSO (% of DMSO); higher = more cells (less growth inhibition / toxicity)
Method in brief: (§1)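 Cells were seeded at 800 per well in 384-well plates with RPMI containing 10% FBS; both HCC1569 and TDF lines were used. Compounds were added at 10 µM for 24 h at 37 °C, in triplicate, before fixation in 3.7% formaldehyde and staining with a rabbit anti-H1.0 antibody, an AlexaFluor 647 secondary and DAPI. H1.0 nuclear intensity or cell number is reported as percent of the plate control using the median of replicates, and HCC1569 values were smoothed for positional effects.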

TDF [2] = experiment: as above
Method in brief: as §1

TDF [3] = experiment: H1.0 immunofluorescence intensity relative to DMSO (% of DMSO); higher = stronger H1.0 induction, active = 120 or more
Method in brief: as §1

HCC1569 [4] = experiment: H1.0 immunofluorescence intensity relative to DMSO (% of DMSO); higher = stronger H1.0 induction, active = 140 or more
Method in brief: as §1
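Throughout, for H1.0 immunofluorescence intensity relative to DMSO: TDF is a line of transformed human dermal fibroblasts of mesenchymal origin.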
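Throughout, for cell number relative to DMSO: TDF denotes transformed human dermal fibroblasts of mesenchymal origin.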

## Cc1ccc([N+](=O)[O-])cc1S(=O)(=O)N(C)N=Cc1cnc2ccc(Br)cn12
HCC1569 [1]
  cell number: 52
TDF [2]
  cell number: 11.6
TDF [3]
  H1.0 immunofluorescence intensity: 111 (inactive)
HCC1569 [4]
  H1.0 immunofluorescence intensity: 104 (inactive)

## c1ccc(-c2ccccn2)nc1 [2,2'-Bipyridyl]
HCC1569 [1]
  cell number: 107
TDF [2]
  cell number: 95
TDF [3]
  H1.0 immunofluorescence intensity: 104 (inactive)
HCC1569 [4]
  H1.0 immunofluorescence intensity: 102 (inactive)

## Cc1ccccc1C(OCCN(C)C)c1ccccc1.O=C(O)CC(O)(CC(=O)O)C(=O)O (configuration not stated) [Orphenadrine citrate]
HCC1569 [1]
  cell number: 111
TDF [2]
  cell number: 113
TDF [3]
  H1.0 immunofluorescence intensity: 91.6 (inactive)
HCC1569 [4]
  H1.0 immunofluorescence intensity: 96.1 (inactive)

## NC(N)=NC(CCC(=O)O)C(=O)O (stereo not drawn) [alpha-Guanidinoglutaric acid]
HCC1569 [1]
  cell number: 104
TDF [2]
  cell number: 108
TDF [3]
  H1.0 immunofluorescence intensity: 92.6 (inactive)
HCC1569 [4]
  H1.0 immunofluorescence intensity: 86.2 (inactive)

## CC(=O)OC12COC1CC(O)C1(C)C(=O)C(O)C3=C(C)C(OC(=O)C(O)C(NC(=O)OC(C)(C)C)c4ccccc4)CC(O)(C(OC(=O)c4ccccc4)C21)C3(C)C (configuration not stated) [Docetaxil]
HCC1569 [1]
  cell number: 61.6
TDF [2]
  cell number: 13
TDF [3]
  H1.0 immunofluorescence intensity: 147 (active)
HCC1569 [4]
  H1.0 immunofluorescence intensity: 144 (active)

## O=c1c(O)c(-c2ccc(O)cc2)oc2cc(O)cc(O)c12 [Kaempferol]
HCC1569 [1]
  cell number: 98.4
TDF [2]
  cell number: 93.9
TDF [3]
  H1.0 immunofluorescence intensity: 93.5 (inactive)
HCC1569 [4]
  H1.0 immunofluorescence intensity: 115 (inactive)

## C#CCN(C)Cc1ccccc1.Cl [Pargyline hydrochloride]
HCC1569 [1]
  cell number: 114
TDF [2]
  cell number: 105
TDF [3]
  H1.0 immunofluorescence intensity: 91.7 (inactive)
HCC1569 [4]
  H1.0 immunofluorescence intensity: 101 (inactive)

## CC1(NCC(O)COc2cccc3[nH]ccc23)CCC(C(C)(C)NC(=O)CBr)CC1 (configuration not stated) [Pindobind-5HT1A]
HCC1569 [1]
  cell number: 61.4
TDF [2]
  cell number: 10.4
TDF [3]
  H1.0 immunofluorescence intensity: 135 (active)
HCC1569 [4]
  H1.0 immunofluorescence intensity: 178 (active)

## CN1CCN(CCCN2c3ccccc3Sc3ccc(C(F)(F)F)cc32)CC1.Cl.Cl [Trifluoperazine dihydrochloride]
HCC1569 [1]
  cell number: 87.3
TDF [2]
  cell number: 108
TDF [3]
  H1.0 immunofluorescence intensity: 107 (inactive)
HCC1569 [4]
  H1.0 immunofluorescence intensity: 141 (active)

## CCSC(N)=Nc1ccc(C(F)(F)F)cc1.Cl [TFPI hydrochloride]
HCC1569 [1]
  cell number: 79.3
TDF [2]
  cell number: 90.8
TDF [3]
  H1.0 immunofluorescence intensity: 99.6 (inactive)
HCC1569 [4]
  H1.0 immunofluorescence intensity: 132 (inactive)

## Cl.c1ccc2c(CC3=NCCN3)cccc2c1 [Naphazoline hydrochloride]
HCC1569 [1]
  cell number: 96.1
TDF [2]
  cell number: 108
TDF [3]
  H1.0 immunofluorescence intensity: 91.2 (inactive)
HCC1569 [4]
  H1.0 immunofluorescence intensity: 90.2 (inactive)

## Nc1ccc(N2C(=O)c3ccccc3C2=O)c(Cl)c1 [N-(4-Amino-2-chlorophenyl)phthalimide]
HCC1569 [1]
  cell number: 103
TDF [2]
  cell number: 107
TDF [3]
  H1.0 immunofluorescence intensity: 94.3 (inactive)
HCC1569 [4]
  H1.0 immunofluorescence intensity: 100 (inactive)

## CN(C)CCC=C1c2ccccc2CCc2ccccc21.Cl [Amitriptyline hydrochloride]
HCC1569 [1]
  cell number: 100
TDF [2]
  cell number: 100
TDF [3]
  H1.0 immunofluorescence intensity: 104 (inactive)
HCC1569 [4]
  H1.0 immunofluorescence intensity: 94.1 (inactive)
